Source: PubChem BioAssay (NCI)
Compounds without any hit were thinned out: in the full panel of roughly 79,000, 15% have a hit. A number with no mark means an inactive call. Activity calls are given as the source filed them. No stated cut-off is given here; in the data, active means growth inhibition above about 70%; inactive means the rest.

Legend:
[1] = NCI Yeast Anticancer Drug Screen. Data for the rad50 strain (AID 155);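 further: 0% = growth of vehicle-only cultures of the same strain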; details: S. cerevisiae rad50 strain growth inhibition, hits give high values
How it was run: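 Genetically altered yeast (DNA repair pathway); compound treatment; growth inhibition vs vehicle ctrl.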

[2] = NCI Yeast Anticancer Drug Screen. Data for the mec2-1 strain (AID 157); details: S. cerevisiae mec2-1 strain, hits give high values
How it was run: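 Using mec2-1 yeast: add compound, measure growth, express inhibition versus vehicle-treated cultures.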

[3] = NCI Yeast Anticancer Drug Screen. Data for the sgs1 mgt1 strain (AID 161);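 further: 0% = growth of cultures given vehicle only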; details: S. cerevisiae sgs1 mgt1 strain, hits give high values
How it was run: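 Yeast cells carrying a defined DNA-repair defect were exposed to test compounds. Growth inhibition was measured relative to vehicle-treated controls.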

[4] = NCI Yeast Anticancer Drug Screen. Data for the cln2 rad14 strain (AID 165);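 further: 0% = growth equal to vehicle treated cultures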; details: S. cerevisiae cln2 rad14 strain, hits give high values
How it was run: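 Yeast strain cln2 rad14, bearing defects in cell cycle control and DNA repair, serves as the test system; values reflect growth inhibition compared with vehicle.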

[5] = NCI Yeast Anticancer Drug Screen. Data for the bub3 strain (AID 167); details: S. cerevisiae bub3 mutant strain, hits give high values
How it was run: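 Yeast carrying a defined mutation is treated with each compound, and growth is compared with that of vehicle-exposed cells to give inhibition.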

[6] = NCI Yeast Anticancer Drug Screen. Data for the mlh1 rad18 strain (AID 175); details: S. cerevisiae mlh1 rad18 strain growth inhibition, hits give high values
How it was run: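 Steps: expose repair-defective yeast to compound; measure growth; express inhibition against vehicle-treated controls.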

[7] = at 5.0 µM (retest, dose inferred, filed as 0.5)
[8] = at 50.0 µM (retest, dose inferred, filed as 5.0)

SMILES	growth inhibition [1, 7]	growth inhibition [1, 8]	growth inhibition ([1]; at 50.0 µM)	growth inhibition [2, 7]	growth inhibition [2, 8]	growth inhibition ([2]; at 50.0 µM)	growth inhibition [3, 7]	growth inhibition [3, 8]	growth inhibition ([3]; at 50.0 µM)	growth inhibition [4, 7] [%]	growth inhibition [4, 8]	growth inhibition ([4]; at 50.0 µM)	growth inhibition [5, 7]	growth inhibition [5, 8]	growth inhibition ([5]; at 50.0 µM)	growth inhibition [6, 7]	growth inhibition [6, 8]	growth inhibition ([6]; at 50.0 µM)
CCn1c(=O)cc2n(C)c3ccccc3n2c1=O	-30%	-23%	17.3%	0%	-7%	17.4%	-15%	-28%	-5.15%	-39	-24%	62.7%	-23%	-15%	0.6%	-36%	-14%	23.4%
CCC(CC)N(CCNc1cc(OC)cc2cccnc12)CC(C)C	7%	7%	60.8%	1%	0%	26%	4%	12%	53.6%	9	-6%	49.5%	4%	11%	57%	4%	10%	67.8%
C1=C(c2ccccc2)C(=Nc2ccccc2)SC1=Nc1ccccc1	52%	100% (active)	99% (active)	46%	100% (active)	99.5% (active)	32%	99% (active)	99.5% (active)	33	99% (active)	99.3% (active)	53%	99% (active)	99% (active)	38%	99% (active)	99.5% (active)
C#CC(CC)(CC)NC(=O)NC(C)(C)C	0%	-18%	2.1%	-26%	-25%	0.85%	-11%	-1%	35.5%	2	23%	-1.85%	-19%	-17%	28.4%	-21%	-59%	2.3%
COC(=O)Nc1nc2ccc(C(C)(O)c3cccs3)cc2[nH]1 (stereo not given)	-2%	92% (active)	97% (active)	-8%	95% (active)	98.2% (active)	3%	95% (active)	98% (active)	-15	87% (active)	92.2% (active)	-3%	94% (active)	97.1% (active)	-5%	95% (active)	97.8% (active)
O=C(Nc1ccccc1)c1ccccc1O	2%	93% (active)	86.2% (active)	-2%	91% (active)	79.5% (active)	2%	87% (active)	92.6% (active)	-3	84% (active)	73.8% (active)	-2%	92% (active)	86% (active)	-4%	98% (active)	97.2% (active)
c1ccc2c(c1)Cc1nc3ccccc3nc1-2	-33%	93% (active)	98.3% (active)	-42%	93% (active)	98.2% (active)	-59%	86% (active)	90.6% (active)	-56	88% (active)	90% (active)	-65%	90% (active)	97.4% (active)	-118%	92% (active)	97.8% (active)
CCC12C=CCN3CCC4(c5cc(C(c6ccccn6)c6cc7ccccc7n6C)c(OC)cc5N(C)C4C(O)(C(=O)OC)C1OC(C)=O)C32 (stereo not given)	4%	0%	68.3%	46%	0%	81.5% (active)	-1%	2%	49.6%	-2	-5%	83.3% (active)	-2%	-3%	65%	3%	11%	94.7% (active)
Clc1cc[c]([Sn]([Cl])([O][Sn]([Cl])([c]2ccc(Cl)cc2)[c]2ccc(Cl)cc2)[c]2ccc(Cl)cc2)cc1	89% (active)	97% (active)	86.5% (active)	95% (active)	98% (active)	88.5% (active)	96% (active)	97% (active)	87.6% (active)	42	98% (active)	81.5% (active)	97% (active)	98% (active)	87% (active)	90% (active)	95% (active)	92.7% (active)
C(=C\c1cccc2ccccc12)/c1ccncc1	8%	97% (active)	98.9% (active)	-19%	99% (active)	99.2% (active)	-14%	98% (active)	99.2% (active)	-2	96% (active)	99% (active)	4%	97% (active)	98.5% (active)	-11%	98% (active)	99.1% (active)
